# Experimental data from PubChem BioAssay (NCATS).
# Records with an inconclusive call do not appear. The source made the active and inactive calls. Calls come from the whole dose curve; as a rule, active = well fitted cell-killing curve with a large enough effect; inconclusive = small, poorly fitted or top-dose-only effect, or effect the other way; inactive = flat fitted curve, though single readings scatter.
# Test system: Tov112D
# Assay: Primary qHTS to identify gynecologic anti-cancer compounds using libraries of approved drugs and bioactive compounds (AID 1345084); note: nearly all actives have a fitted effect of over 55% in size
# Conditions: Gynecologic cancer cell panel viability, ATPlite luminescence, 48 h; series mostly up to 57.5 µM
# Summary of the method: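 Cytotoxicity screen measuring ATP content by luciferase luminescence. Each compound is applied at five concentrations for 48 h at 37 C with 5% CO2.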
row,SMILES,outcome
1,Nc1ccc(N=Nc2ccccc2)c(N)n1,inactive
2,CC(C)(C)c1ccc(CN2CCN(C(c3ccccc3)c3ccc(Cl)cc3)CC2)cc1 (stereo unspecified),inactive
3,O=C(OCc1ccccc1)c1ccc(O)cc1,inactive
4,O=C(O)Cc1cc(I)c(Oc2ccc(O)c(I)c2)c(I)c1,inactive
5,C=C1[C@H](CO)[C@@H](O)C[C@@H]1n1cnc2c(=O)[nH]c(N)nc21,inactive
6,N[C@@H](Cc1cc(I)c(Oc2ccc(O)c(I)c2)c(I)c1)C(=O)O,inactive
7,CCN(CC)CCOCCOC(=O)C(CC)(CC)c1ccccc1,inactive
8,CO[C@H]1C[C@@H]2CC[C@@H](C)[C@@](O)(O2)C(=O)C(=O)N2CCCC[C@H]2C(=O)O[C@H]([C@H](C)C[C@@H]2CC[C@@H](OC(=O)C(C)(CO)CO)[C@H](OC)C2)CC(=O)[C@H](C)/C=C(\C)[C@@H](O)[C@@H](OC)C(=O)[C@H](C)C[C@H](C)/C=C/C=C/C=C/1C,inactive
9,CC(=O)Oc1cccc2c1C(=O)c1c(OC(C)=O)cc(C(=O)O)cc1C2=O,inactive
10,C/C(=C\C(=O)OCCCCCCCCC(=O)O)C[C@@H]1OC[C@H](C[C@@H]2O[C@H]2[C@@H](C)[C@H](C)O)[C@@H](O)[C@H]1O,inactive
11,C=C1CC[C@H](O)CC1=C/C=C1\CCC[C@]2(C)[C@@H]([C@H](C)/C=C/[C@H](C)C(C)C)CC[C@@H]12,inactive
12,CN(C)CCCSc1ccccc1NC(=O)/C=C/c1ccccc1,inactive
13,O=C1c2ccccc2C(=O)c2c1ccc(O)c2O,inactive
14,C[C@]12CC[C@@H]3c4ccc(OC(=O)c5ccccc5)cc4CC[C@H]3[C@@H]1CC[C@@H]2O,inactive
15,CC1CC(OC(=O)C(O)c2ccccc2)CC(C)(C)C1 (stereo unspecified),inactive
16,O=C(O)CCC(=O)c1ccc(-c2ccccc2)cc1,inactive
